Reference: paper PMC4336329 (PLoS ONE, 2015)
Among all 310,000 compounds or so, about 14,000 (4.5%) showed an effect of 50% or more. The effect is printed as a negative number. The sample as a whole holds a higher share of strong results than the screen did.

target: human ether-à-go-go-related gene (hERG) potassium channel (human, UniProt Q12809); experiment: primary screen, population patch clamp on CHO cells stably expressing hERG; higher = less effect of the substance
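Note: peak tail current of the secondary pulse compared with the same well before compound.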

Sequence of human ether-à-go-go-related gene (hERG) potassium channel (Q12809 whole entry, looked up): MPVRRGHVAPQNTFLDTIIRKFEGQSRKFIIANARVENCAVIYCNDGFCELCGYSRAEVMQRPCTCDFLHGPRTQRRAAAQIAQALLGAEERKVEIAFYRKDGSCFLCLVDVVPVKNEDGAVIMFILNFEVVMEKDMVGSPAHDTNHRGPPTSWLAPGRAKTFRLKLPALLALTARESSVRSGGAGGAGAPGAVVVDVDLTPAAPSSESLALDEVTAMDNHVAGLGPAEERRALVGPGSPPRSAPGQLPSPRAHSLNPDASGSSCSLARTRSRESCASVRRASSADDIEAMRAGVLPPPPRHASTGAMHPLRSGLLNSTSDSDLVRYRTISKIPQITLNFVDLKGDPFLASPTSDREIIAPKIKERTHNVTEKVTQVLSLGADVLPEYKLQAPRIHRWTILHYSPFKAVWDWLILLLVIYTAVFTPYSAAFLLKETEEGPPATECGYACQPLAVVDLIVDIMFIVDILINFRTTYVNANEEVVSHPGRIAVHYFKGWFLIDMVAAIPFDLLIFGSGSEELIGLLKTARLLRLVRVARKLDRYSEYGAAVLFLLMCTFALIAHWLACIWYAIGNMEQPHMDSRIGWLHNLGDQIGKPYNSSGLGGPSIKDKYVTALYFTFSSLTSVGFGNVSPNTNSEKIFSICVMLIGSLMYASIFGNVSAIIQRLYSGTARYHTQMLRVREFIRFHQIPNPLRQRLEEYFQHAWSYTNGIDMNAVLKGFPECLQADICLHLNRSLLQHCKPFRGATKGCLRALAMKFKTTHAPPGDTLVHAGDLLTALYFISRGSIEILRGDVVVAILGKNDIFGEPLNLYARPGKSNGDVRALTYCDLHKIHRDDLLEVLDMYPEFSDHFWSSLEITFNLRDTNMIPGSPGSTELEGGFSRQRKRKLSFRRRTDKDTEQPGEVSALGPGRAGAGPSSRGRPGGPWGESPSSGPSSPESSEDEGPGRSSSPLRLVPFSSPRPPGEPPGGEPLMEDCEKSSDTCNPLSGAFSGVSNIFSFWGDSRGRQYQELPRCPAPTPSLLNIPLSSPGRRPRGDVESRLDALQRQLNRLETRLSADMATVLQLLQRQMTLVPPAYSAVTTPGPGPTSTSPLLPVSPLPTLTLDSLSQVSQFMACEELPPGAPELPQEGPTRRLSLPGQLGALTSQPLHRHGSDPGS

| Compound | hERG current change (%, negative = inhibition) at 10uM |
| --- | --- |
| O=C(CCC(=O)N1CCN(c2ccc(O)cc2)CC1)c1ccc(Br)cc1 | -44.4% |
| COc1cc(N2CCOCC2)ccc1/C=C1\C(=O)NC(=O)N(Cc2ccc3c(c2)OCO3)C1=O | 16.5% |
| Cc1cccn2c(=O)c3cc(C#N)c(=O)n(-c4c(C)n(C)n(-c5ccccc5)c4=O)c3nc12 | -7.5% |
| Cc1ccc(N(C)C(=O)C2CCCN2S(=O)(=O)c2ccc3c(c2)n(C)c(=O)c(=O)n3C)cc1 (centres unmarked) | -2.28% |
| CCN(C(=O)CCS(=O)(=O)c1cc2c(cc1Cl)NC(=O)CO2)c1ccccc1 | -21.8% |
| CN(C)c1ccc(/C=N/NC(=O)CCCO)cc1 | 24.4% |
| CCn1c(SCC(=O)N/N=C/C=C/c2ccccc2[N+](=O)[O-])nnc1-c1ccc(Cl)cc1 | -15.6% |
| CCN1CCN(c2nc(-c3cccnc3)nc3ccccc23)CC1.Cl | -55.4% |
| O=C(Nn1c(-c2ccc(Br)cc2)nc2ccccc2c1=O)c1ccc([N+](=O)[O-])cc1 | -66.6% |
| CCNC(=S)NNC(=O)CCc1nc2cc(Cl)ccc2n(Cc2ccccc2)c1=O | -54.7% |
| COc1ccc(CCNC(=O)Cn2cccc2C(=O)c2ccccc2C)cc1OC | -16.3% |
| CC(C)[C@H](NC(=O)NCCc1ccc(Cl)cc1)C(=O)O | 5.9% |
| CCC(C)N1CC23C=CC(O2)C(C(=O)OCc2ccccc2)C3C1=O (centres unmarked) | 5.54% |
| Cc1ccc(CNC(=O)Cn2cccc2C(=O)c2ccccc2)cc1 | 1.89% |
| CN(/N=C/c1ccc(C(C)(C)C)cc1)C1=NCCN1 | -71.6% |
| CC(C)(C)c1ccc(/C=N/OCC(=O)NCc2ccc(F)cc2)cc1 | -2.59% |
| CC(C)(C)c1ccc(-c2nnc(SCC(=O)c3ccc4c(c3)OCCO4)o2)cc1 | 12.3% |
| NC(=O)c1nn(Cc2ccccc2)c(=O)c2ccccc12 | 4.12% |
| CCOc1ccccc1CNC(=O)Cn1ccc2cc(S(=O)(=O)N3CCCCCC3)ccc21 | 10.4% |
| O=C(NC1CCCCC1)C1CCCN(S(=O)(=O)c2cccs2)C1 (centres unmarked) | 11.3% |
| CCCCC(=O)Nc1nc(C)c(-c2csc(Nc3cc(OC)ccc3OC)n2)s1 | 5.95% |
| O=C(NC1CCCC1)C(c1ccncc1)N(Cc1ccccc1)C(=O)c1ccc(-c2ccccc2)[nH]1 (centres unmarked) | -4.27% |
| COC(=O)c1cc(N2CCNCC2)nc2ccccc12.Cl | -17% |
| COc1ccc(CCNC(=O)COc2ccc(-c3ccc(C)cc3)cc2)cc1OC | -9.64% |

| Compound | hERG current change (%, negative = inhibition) at 10uM |
| --- | --- |
| CC(C)C(c1nnnn1Cc1ccccc1)N1CCN(Cc2ccc3c(c2)OCO3)CC1 (centres unmarked) | -52% |
| O=C(/C=C/c1ccc2ccccc2n1)N1CCN(S(=O)(=O)c2ccc(F)cc2)CC1 | -52.4% |
| O=C(Oc1ccc(Br)cc1)c1cccc(S(=O)(=O)N2CCOCC2)c1 | -35.6% |
| O=C(CSc1ccccn1)Nc1cccc(NC(=O)CSc2ccccn2)n1 | -11.9% |
| COc1ccc(CNCC(O)(c2ccccc2)c2ccccc2)cc1 | -64% |
| CCn1c(SCc2nc3ccccc3c(=O)[nH]2)nnc1-c1ccncc1 | -11.7% |
| O=C(CSc1nnc(-c2ccccn2)n1Cc1ccco1)c1ccccc1 | -42.5% |
| CC(C)(C)c1cc(CN2CCCC(O)C2)c(O)c(C(C)(C)C)c1 (centres unmarked) | -13.9% |
| O=C(CN1CCN(S(=O)(=O)c2ccc(F)cc2)CC1)Nc1ccc2c(c1)OCCO2 | -10.9% |
| O=C(c1ccccc1F)N1CCN(c2ccc([N+](=O)[O-])c3ncccc23)CC1 | -68.1% |
| COCCN=c1scc(-c2ccccc2)n1/N=C/c1c[nH]c2ccccc12 | 18.7% |
| O=c1c2ccccc2n2c(-c3cccc(Cl)c3)nnc2n1Cc1ccccc1 | -11.8% |
| COC(=O)Cn1c2ccc(C)cc2c2nc(C)sc21 | -7.39% |
| CCN1C(=O)[C@@H]2[C@@H](c3ccc(SC4CCCCC4)c(OC)c3)N3CCC[C@@]3(C(=O)OC)[C@@H]2C1=O.O=C(O)C(F)(F)F | -56% |
| COc1cccc(SCc2noc(C(=O)NCC3CCCO3)c2C(=O)O)c1 (centres unmarked) | 11.9% |
| Cn1c(=O)c2c(nc(NCc3ccc4c(c3)OCO4)n2Cc2ccc(F)cc2)n(C)c1=O | -5.77% |
| CC12CCC(CC1=O)C2(C)C (centres unmarked) | 8.29% |
| CC(=O)c1ccc(NC(=O)c2ccc3c(=O)n4c(nc3c2)CCCCC4)cc1 | -5.23% |
| CS(=O)(=O)N1CCN(C(=O)c2cc(-c3ccccc3)nc3ccccc23)CC1 | -30.8% |
| Cc1c(C(=O)Nc2ccncc2)sc2nc(-c3ccc(F)cc3)cn12 | -8.24% |
| CCCn1c(C)cc(C(=O)Cn2nnc3ccccc3c2=O)c1C | -34.7% |
| CN1CCN(/N=C/c2nc(-c3ccc(Cl)cc3)n3ccccc23)CC1 | -62.1% |
| CC1=C/C(=N\NC(=O)c2ccccc2)CC1 | -53.1% |
| COc1ccccc1CCC(=O)N(C)C1CCCN(Cc2ccccc2F)C1 (centres unmarked) | -28% |

| Compound | hERG current change (%, negative = inhibition) at 10uM |
| --- | --- |
| O=C(NCCc1ccccc1)/C(=N\O)c1ccccc1 | 7.7% |
| CC1(C)CC(=O)C2=C(C1)OC(N)=C(C#N)C2c1ccccc1 (centres unmarked) | -14.4% |
| Cc1oc(-c2cccc3ccccc23)nc1CN1CCC[C@H]1CO | -12.2% |
| O=C(NCC1CCCO1)c1cc(-c2ccc(F)cc2)no1 (centres unmarked) | 0.634% |
| Cc1cc(C(=O)OCC(=O)Nc2cccc(S(N)(=O)=O)c2)c2ccccc2n1 | -4.62% |
| CCn1cc(C(=O)N2CCN(c3cccc(Cl)c3)CC2)c2cc(OC)c(OC)cc2c1=O | -64.8% |
| O=C(c1ccc2c(c1)OCCO2)N1CCN(c2ncc(C(F)(F)F)cc2Cl)CC1 | -41.3% |
| CC1CN(S(=O)(=O)c2ccc(C(=O)N(CCCN(C)C)c3nc4c(Cl)cccc4s3)cc2)CC(C)O1.Cl (centres unmarked) | -36.7% |
| CC[n+]1c(/C=C2/C=C(C)CC(C)C2)sc2ccccc21.[I-] (centres unmarked) | -3.25% |
| c1ccc2c(c1)c1cccc3ccc4cccc2c4c31 | 16.4% |
| CC1Cc2ccccc2N1C(=O)CSc1nc2c(c(=O)n(C)c(=O)n2C)n1Cc1ccccc1 (centres unmarked) | -33.7% |
| CC(C)NC(=O)c1cc(-c2ccco2)nn1-c1ccc(Cl)cc1 | -27.4% |
| CCOC(=O)C1(Cc2cccc(Cl)c2)CCCN(C(=O)c2cc(C)on2)C1 (centres unmarked) | -9.8% |
| C/C(=N\Nc1ccc(S(N)(=O)=O)cc1[N+](=O)[O-])c1cccs1 | 25.7% |
| Cc1nc2ncnn2c(C)c1CCC(=O)Oc1ccccc1 | -5.02% |
| O=C(N/C(=C\c1ccc(F)cc1)C(=O)N1CCCCCC1)c1ccccc1 | -11.6% |
| CC(C)CCn1nnnc1C(c1ccc(F)cc1)N1CCN(C(=O)c2ccco2)CC1 (centres unmarked) | -38.1% |
| COc1cccc(CCC(=O)N2CCC(n3nccc3NC(=O)C3CCOC3)CC2)c1 (centres unmarked) | 14.9% |
| O=C(NCCCN1CCOCC1)c1ccc(-c2ccc(Cl)cc2)o1 | -55.1% |
| COc1ccc(OC)c(-n2c(CNC3CCN(Cc4ccccc4)CC3)nc3ccccc3c2=O)c1 | -76.6% |
| Cc1c(C(=O)NCC(c2ccco2)N(C)C)oc2c(Cl)cccc12 (centres unmarked) | -36.9% |
| Cc1ccccc1OCc1ccc(C(=O)N2CCOCC2)o1 | 6.86% |
| CS(=O)(=O)N(Cc1ccccc1)c1ccc(C(=O)Nc2ccc(C(N)=O)cc2)cc1 | 12.8% |
| Cc1ccc(-n2c(=O)cc(N3CC(C)CC(C)C3)[nH]c2=O)cc1 (centres unmarked) | 23.7% |

| Compound | hERG current change (%, negative = inhibition) at 10uM |
| --- | --- |
| COc1cccc(/C=C/C(=O)NCCc2ccc(OC)c(OC)c2)c1 | -16.3% |
| Cc1cccn2c(=O)c3cc(C(=O)NCc4ccco4)c(=N)n(CCc4ccccc4)c3nc12 | -76.5% |
| COC(=O)c1cc2c(N)c(C(=O)c3ccccc3)sc2nc1C(OC)OC | 0.631% |
| COc1ccc(N2CCN(CC(=O)NC(=O)NCc3ccccc3)CC2)cc1 | 10.4% |
| CCOC(=O)CN1CC23C=CC(O2)C(C(=O)NCCc2ccccc2)C3C1=O (centres unmarked) | 6.73% |
| O=C(Nc1ccc(Cl)cc1)Nc1ccccc1CC[N+](=O)[O-] | 7.79% |
| CN(C)CCn1c(=O)n(Cc2ccccc2)c(=O)c2c3c(sc21)CCCCC3 | -3.31% |
| CCCN(CCC)Cc1c(C(=O)N/N=C/c2ccc(Br)cc2)nnn1-c1nonc1N | -15.3% |
| COc1ccc(NC(=O)/C(C#N)=C\c2ccc(OCc3ccc(C(=O)O)cc3)c(OC)c2)cc1 | 3.69% |
| CCOC(=O)c1sc(NC(=O)c2ccc(S(=O)(=O)N3CCOCC3)cc2)nc1-c1ccccc1 | -27.6% |
| CCC(=O)c1ccccc1OCCCCn1cncn1.O=C(O)C(=O)O | 4.82% |
| O=[N+]([O-])c1ccc(C(O)CN2CCN(Cc3ccccc3)CC2)cc1 (centres unmarked) | -73.4% |
| COc1ccccc1-c1coc2c(CN3CCN(CCO)CC3)c(O)ccc2c1=O | 17.7% |
| COc1ccc(-c2cc(C(=O)N3CCc4ccccc4C3)no2)cc1 | -0.668% |
| COc1ccc(/C=C(/NC(=O)c2ccccc2)C(=O)NCCCn2ccnc2)cc1OC | 19% |
| O=S(=O)(Nc1nc2ccccc2nc1NCC1CCCO1)c1ccc(F)cc1 (centres unmarked) | -1.06% |
| O=C(Nc1ccc(Cl)c([N+](=O)[O-])c1)c1cnccn1 | -10.4% |
| CCC1CCCCN1CCCNC(=O)c1cn(CC)c2ccc(S(=O)(=O)N3CCc4ccccc4C3)cc2c1=O (centres unmarked) | -72% |
| O=C(N/N=C/c1cccc2ccccc12)c1ccccc1Cl | 8.63% |
| COc1ccc(CN(CCC(c2ccc(F)cc2)C2CCOC(C)(C)C2)C(=O)c2ccco2)cc1 (centres unmarked) | -52.1% |
| COC(=O)Cc1c[nH]c2cccc(OCC(O)CN(Cc3ccccc3)C(C)C)c12.O=C(O)c1ccccc1O (centres unmarked) | -63% |
| CC(C)c1nc(SCC(=O)N2CCCCCC2)c2c(=O)n(C)c(=O)n(C)c2n1 | -11.2% |
| N/C(=N\N=C\c1ccnc2ccccc12)SC1CC(=O)N(c2ccc(Br)cc2)C1=O (centres unmarked) | 0.637% |
